This is an account of results in ChEMBL document CHEMBL1961873, “Compounds: GSK PKIS; Assays: Nanosyn kinase panel” (2012).

In test [1] the target is Ribosomal protein S6 kinase alpha-6 (Homo sapiens) (UniProt Q9UK32). The note with it: at 1 µM.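 Note: each value is a mean inhibition of RSK4 from a GSK PKIS panel screen.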
Test [2] addresses T1, Serine/threonine-protein kinase Sgk1 (Homo sapiens) (UniProt O00141).
T1 sequence (whole entry): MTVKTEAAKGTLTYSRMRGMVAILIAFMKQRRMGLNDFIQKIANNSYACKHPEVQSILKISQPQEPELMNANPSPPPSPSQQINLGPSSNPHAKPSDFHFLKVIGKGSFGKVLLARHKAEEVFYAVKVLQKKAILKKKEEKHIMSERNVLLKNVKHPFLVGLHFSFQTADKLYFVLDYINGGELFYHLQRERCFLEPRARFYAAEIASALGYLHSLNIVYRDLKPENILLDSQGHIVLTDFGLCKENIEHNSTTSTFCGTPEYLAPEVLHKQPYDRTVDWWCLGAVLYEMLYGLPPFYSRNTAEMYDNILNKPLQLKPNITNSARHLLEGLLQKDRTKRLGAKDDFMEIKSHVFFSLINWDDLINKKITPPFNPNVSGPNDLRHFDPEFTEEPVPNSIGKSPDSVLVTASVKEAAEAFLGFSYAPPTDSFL
The note with it: at 0.1 µM.

Test [3] concerns the target T1, Serine/threonine-protein kinase Sgk1 (Homo sapiens). As to conditions: at 1 µM.
The target of test [4] is T2, Serine/threonine-protein kinase Sgk2 (Homo sapiens) (UniProt Q9HBY8).
T2 sequence (whole entry): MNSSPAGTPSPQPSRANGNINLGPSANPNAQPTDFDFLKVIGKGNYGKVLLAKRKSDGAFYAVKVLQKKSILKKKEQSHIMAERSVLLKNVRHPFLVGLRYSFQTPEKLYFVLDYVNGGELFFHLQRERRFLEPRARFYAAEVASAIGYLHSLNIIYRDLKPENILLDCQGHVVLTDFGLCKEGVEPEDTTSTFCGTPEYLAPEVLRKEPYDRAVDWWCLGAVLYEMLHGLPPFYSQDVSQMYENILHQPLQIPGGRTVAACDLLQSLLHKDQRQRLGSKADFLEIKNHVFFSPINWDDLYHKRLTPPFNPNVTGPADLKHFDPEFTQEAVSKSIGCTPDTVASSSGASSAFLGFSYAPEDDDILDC
As to conditions: at 0.1 µM.

Test [5] has as its target T2, Serine/threonine-protein kinase Sgk2 (Homo sapiens). The note with it: at 1 µM.
Test [6] has as its target T3, Serine/threonine-protein kinase Sgk3 (Homo sapiens) (UniProt Q96BR1).
T3 sequence (whole entry): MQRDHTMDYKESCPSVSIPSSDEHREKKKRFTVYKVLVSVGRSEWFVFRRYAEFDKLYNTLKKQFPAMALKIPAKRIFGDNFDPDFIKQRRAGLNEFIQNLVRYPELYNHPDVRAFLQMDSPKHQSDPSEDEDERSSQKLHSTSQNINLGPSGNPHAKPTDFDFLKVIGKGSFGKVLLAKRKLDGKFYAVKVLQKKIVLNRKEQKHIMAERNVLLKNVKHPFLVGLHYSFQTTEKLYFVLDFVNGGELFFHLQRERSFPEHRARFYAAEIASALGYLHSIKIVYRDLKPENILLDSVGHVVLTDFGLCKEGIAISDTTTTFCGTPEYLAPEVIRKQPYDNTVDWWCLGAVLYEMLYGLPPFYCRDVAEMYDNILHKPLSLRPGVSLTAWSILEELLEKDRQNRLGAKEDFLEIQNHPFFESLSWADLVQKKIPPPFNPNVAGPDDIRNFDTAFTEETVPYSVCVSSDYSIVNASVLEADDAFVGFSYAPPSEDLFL
As to conditions: at 0.1 µM.

The target in test [7] is T3, Serine/threonine-protein kinase Sgk3 (Homo sapiens). As to conditions: at 1 µM.
In test [8] the target is 5'-AMP-activated protein kinase catalytic subunit alpha-1 (Homo sapiens) (UniProt Q13131). The note with it: at 0.1 µM.
Sequence of 5'-AMP-activated protein kinase catalytic subunit alpha-1 (Homo sapiens) (Q13131 whole entry, looked up): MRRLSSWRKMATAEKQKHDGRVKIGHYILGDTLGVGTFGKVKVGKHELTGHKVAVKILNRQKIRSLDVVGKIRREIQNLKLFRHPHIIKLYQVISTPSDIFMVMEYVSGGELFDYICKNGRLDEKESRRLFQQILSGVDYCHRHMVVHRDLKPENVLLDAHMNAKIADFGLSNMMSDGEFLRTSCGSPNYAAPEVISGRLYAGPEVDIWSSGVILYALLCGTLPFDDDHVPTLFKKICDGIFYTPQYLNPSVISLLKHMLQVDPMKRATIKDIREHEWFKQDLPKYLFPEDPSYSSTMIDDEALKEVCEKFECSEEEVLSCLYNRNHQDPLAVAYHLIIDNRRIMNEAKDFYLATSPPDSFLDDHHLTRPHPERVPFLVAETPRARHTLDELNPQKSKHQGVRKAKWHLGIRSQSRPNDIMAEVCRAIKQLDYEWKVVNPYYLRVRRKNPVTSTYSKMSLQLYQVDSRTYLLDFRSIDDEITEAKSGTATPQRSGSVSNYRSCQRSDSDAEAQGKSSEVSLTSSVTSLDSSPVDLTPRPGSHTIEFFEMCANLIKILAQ
For test [9] the target is unchanged. The note with it: at 1 µM.
In test [10] the target is 5'-AMP-activated protein kinase catalytic subunit alpha-2 (Homo sapiens) (UniProt P54646). As to conditions: at 0.1 µM.
Sequence of 5'-AMP-activated protein kinase catalytic subunit alpha-2 (Homo sapiens) (P54646 whole entry, looked up): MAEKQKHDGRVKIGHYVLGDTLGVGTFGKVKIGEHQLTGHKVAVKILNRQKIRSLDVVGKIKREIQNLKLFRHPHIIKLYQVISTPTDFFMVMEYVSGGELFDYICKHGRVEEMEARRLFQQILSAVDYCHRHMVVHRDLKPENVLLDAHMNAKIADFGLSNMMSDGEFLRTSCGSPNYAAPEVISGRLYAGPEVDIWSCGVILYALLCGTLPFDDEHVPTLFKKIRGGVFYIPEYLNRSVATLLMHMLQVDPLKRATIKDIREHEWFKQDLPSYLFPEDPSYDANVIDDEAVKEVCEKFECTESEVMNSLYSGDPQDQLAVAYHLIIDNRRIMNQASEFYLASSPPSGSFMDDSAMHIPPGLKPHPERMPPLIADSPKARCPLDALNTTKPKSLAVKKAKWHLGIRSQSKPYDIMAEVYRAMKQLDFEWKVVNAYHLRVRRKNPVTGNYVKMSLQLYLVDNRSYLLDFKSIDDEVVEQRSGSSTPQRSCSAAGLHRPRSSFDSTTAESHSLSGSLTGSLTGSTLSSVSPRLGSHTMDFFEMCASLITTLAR
Test [11] shares this target. The note with it: at 1 µM.
Test [12] deals with T4, NUAK family SNF1-like kinase 1 (Homo sapiens) (UniProt O60285).
T4 sequence (whole entry): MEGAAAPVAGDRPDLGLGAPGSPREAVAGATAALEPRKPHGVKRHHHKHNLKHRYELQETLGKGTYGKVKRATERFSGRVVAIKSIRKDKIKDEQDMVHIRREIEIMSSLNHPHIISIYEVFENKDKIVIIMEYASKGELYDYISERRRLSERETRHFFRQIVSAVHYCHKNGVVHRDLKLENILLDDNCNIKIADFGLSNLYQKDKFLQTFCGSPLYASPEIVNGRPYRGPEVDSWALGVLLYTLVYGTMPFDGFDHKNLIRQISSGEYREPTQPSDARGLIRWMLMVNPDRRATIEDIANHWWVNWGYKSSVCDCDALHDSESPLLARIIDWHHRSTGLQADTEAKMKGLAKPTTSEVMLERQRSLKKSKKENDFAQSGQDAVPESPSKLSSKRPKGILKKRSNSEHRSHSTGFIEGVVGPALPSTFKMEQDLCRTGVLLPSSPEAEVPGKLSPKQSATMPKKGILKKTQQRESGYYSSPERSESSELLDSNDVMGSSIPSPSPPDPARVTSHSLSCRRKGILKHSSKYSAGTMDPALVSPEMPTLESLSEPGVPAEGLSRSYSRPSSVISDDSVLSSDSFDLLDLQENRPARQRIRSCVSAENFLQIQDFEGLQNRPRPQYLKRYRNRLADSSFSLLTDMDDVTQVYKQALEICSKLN
The note with it: at 0.1 µM.

Test [13] has as its target T4, NUAK family SNF1-like kinase 1 (Homo sapiens). The note with it: at 1 µM.
For test [14], the target named is T5, Serine/threonine-protein kinase BRSK1 (Homo sapiens) (UniProt Q8TDC3).
T5 sequence (whole entry): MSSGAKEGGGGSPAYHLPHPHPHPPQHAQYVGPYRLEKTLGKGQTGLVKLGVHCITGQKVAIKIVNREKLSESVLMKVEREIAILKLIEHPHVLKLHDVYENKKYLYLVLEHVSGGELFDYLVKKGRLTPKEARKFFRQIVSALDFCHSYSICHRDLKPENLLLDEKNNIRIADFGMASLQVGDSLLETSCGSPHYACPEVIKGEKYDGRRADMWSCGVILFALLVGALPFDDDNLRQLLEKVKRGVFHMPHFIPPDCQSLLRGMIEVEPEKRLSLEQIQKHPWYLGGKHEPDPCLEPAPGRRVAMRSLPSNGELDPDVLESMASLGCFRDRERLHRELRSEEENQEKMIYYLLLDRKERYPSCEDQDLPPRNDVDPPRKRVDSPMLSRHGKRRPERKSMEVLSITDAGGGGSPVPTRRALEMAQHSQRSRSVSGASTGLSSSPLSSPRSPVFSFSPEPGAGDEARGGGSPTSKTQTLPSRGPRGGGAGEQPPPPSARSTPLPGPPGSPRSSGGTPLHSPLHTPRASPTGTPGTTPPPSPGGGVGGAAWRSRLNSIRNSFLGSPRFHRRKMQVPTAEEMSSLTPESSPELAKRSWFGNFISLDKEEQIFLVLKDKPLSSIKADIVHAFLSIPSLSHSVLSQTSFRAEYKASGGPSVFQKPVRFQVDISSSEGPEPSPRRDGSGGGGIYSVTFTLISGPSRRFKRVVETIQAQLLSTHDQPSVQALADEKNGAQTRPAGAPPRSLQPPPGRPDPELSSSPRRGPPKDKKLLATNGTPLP
As to conditions: at 0.1 µM.

Test [15] has as its target T5, Serine/threonine-protein kinase BRSK1 (Homo sapiens). The note with it: at 1 µM.
Test [16] has as its target T6, Serine/threonine-protein kinase BRSK2 (Homo sapiens) (UniProt Q8IWQ3).
T6 sequence (whole entry): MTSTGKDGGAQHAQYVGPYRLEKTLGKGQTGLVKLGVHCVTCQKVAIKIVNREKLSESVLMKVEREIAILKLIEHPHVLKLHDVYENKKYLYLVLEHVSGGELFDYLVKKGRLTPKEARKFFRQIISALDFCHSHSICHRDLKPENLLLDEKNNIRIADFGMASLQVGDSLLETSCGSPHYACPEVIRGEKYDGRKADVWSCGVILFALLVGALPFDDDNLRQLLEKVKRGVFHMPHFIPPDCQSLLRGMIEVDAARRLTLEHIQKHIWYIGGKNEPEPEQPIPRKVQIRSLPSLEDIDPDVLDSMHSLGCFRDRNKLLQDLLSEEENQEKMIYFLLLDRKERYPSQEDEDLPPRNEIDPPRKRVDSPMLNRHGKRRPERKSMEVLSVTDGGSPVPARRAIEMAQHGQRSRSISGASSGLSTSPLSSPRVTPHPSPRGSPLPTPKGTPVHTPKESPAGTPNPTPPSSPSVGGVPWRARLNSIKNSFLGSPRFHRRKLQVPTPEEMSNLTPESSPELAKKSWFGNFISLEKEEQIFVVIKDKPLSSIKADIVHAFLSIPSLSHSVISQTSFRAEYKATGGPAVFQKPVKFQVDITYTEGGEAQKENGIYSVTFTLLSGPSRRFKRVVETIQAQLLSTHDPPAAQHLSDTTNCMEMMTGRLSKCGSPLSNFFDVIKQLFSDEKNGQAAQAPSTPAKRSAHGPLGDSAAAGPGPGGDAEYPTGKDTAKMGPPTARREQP
The note with it: at 0.1 µM.

Test [17] has as its target T6, Serine/threonine-protein kinase BRSK2 (Homo sapiens). As to conditions: at 1 µM.
Test [18] deals with Calcium/calmodulin-dependent protein kinase type 1D (Homo sapiens) (UniProt Q8IU85). As to conditions: at 0.1 µM.
Sequence of Calcium/calmodulin-dependent protein kinase type 1D (Homo sapiens) (Q8IU85 whole entry, looked up): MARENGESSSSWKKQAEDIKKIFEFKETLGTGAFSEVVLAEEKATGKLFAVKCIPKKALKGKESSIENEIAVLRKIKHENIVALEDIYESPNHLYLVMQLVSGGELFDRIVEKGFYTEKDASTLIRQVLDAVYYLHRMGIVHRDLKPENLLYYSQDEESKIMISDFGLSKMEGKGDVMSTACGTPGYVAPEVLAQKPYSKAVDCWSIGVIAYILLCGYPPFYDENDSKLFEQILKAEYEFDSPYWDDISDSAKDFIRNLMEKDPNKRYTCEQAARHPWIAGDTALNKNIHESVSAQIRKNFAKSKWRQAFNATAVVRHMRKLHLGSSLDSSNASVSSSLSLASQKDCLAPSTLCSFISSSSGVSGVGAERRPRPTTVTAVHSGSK
For test [19] the target is unchanged. As to conditions: at 1 µM.
Test [20] addresses Calcium/calmodulin-dependent protein kinase type II subunit alpha (Homo sapiens) (UniProt Q9UQM7). The note with it: at 0.1 µM.

Sequence of Calcium/calmodulin-dependent protein kinase type II subunit alpha (Homo sapiens) (Q9UQM7 whole entry): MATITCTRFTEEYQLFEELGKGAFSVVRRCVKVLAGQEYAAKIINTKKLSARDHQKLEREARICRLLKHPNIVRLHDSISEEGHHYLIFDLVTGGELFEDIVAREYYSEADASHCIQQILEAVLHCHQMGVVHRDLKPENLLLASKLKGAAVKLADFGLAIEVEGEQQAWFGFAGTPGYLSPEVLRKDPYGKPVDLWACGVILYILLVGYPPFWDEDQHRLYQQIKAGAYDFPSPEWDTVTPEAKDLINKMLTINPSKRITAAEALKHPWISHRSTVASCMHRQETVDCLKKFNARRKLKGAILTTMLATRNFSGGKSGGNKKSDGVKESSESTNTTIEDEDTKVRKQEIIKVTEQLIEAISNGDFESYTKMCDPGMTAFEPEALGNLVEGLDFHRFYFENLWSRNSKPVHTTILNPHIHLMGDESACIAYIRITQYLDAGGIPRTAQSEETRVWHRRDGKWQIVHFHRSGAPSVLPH
Sequence of Ribosomal protein S6 kinase alpha-6 (Homo sapiens) (Q9UK32 whole entry): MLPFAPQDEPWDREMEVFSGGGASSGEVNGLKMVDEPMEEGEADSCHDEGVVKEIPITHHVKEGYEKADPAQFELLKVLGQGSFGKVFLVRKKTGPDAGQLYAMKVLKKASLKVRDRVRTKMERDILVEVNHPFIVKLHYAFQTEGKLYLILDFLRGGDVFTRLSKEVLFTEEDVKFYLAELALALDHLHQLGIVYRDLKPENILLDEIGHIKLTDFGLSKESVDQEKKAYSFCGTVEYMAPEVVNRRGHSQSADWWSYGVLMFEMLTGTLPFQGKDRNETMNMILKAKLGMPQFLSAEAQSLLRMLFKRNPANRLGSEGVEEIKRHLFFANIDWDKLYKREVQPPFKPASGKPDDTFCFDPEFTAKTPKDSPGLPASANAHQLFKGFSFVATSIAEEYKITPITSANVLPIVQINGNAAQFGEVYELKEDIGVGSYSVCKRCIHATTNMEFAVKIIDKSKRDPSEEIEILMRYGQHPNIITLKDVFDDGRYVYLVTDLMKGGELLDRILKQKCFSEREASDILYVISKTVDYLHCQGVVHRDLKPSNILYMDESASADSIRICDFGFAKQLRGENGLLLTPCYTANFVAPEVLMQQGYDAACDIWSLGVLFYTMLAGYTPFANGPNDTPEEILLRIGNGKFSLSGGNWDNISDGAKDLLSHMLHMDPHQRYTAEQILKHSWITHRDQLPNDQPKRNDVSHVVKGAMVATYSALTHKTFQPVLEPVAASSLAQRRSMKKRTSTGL

On to `CCn1c(-c2nonc2N)nc2c(C#CCN)ncc(OCCCN)c21`, for which the inhibition in [1] is 15.3%; in test [2], 1.23%; in [3], 5.38%; in test [4] it was -0.28%; in test [5] it was 8.17%; in [6], 5.66%. Moreover, the inhibition in test [7] turned out to be 40.1%; in test [8], 0.48%; in test [9] it was 4.78%; in [10], 2.63%; in [11], 2.16%; in [12], 6.71%. The inhibition in test [13] was 10.4%; in test [14] it was 4.54%; in [15] it was 10.3%; in test [16], 7.19%; in [17], 12.2%; in test [18], -0.21%. Also, the inhibition was -0.05% in test [19] and -2.48% in test [20].
For `COc1cc2c(cc1Nc1nc(Nc3ccsc3C(N)=O)c3cc[nH]c3n1)N(C(=O)CN(C)C)CCC2`, the inhibition in test [1] is 16.4%; in [2], 3.82%; in test [3] it was 2.11%; in test [4], 2.89%; in [5], 2.84%; in [6], -0.08%. Also, the inhibition was -0.04% in test [7]; 1.03% in test [8]; -0.4% in [9]; 0.93% in test [10]; 2.09% in [11]; 1.84% in [12]. For the same molecule, the inhibition is 1.85% in test [13]; 0.07% in [14]; 1.57% in [15]; 0.73% in test [16]; -0.28% in test [17]; -4.48% in [20].
For the molecule `NS(=O)(=O)c1ccc(N/C=C2\C(=O)Nc3ccc4ncsc4c32)cc1`, the inhibition in test [1] came out at 59.9%; in test [2] it was 9.85%; in [3], 47.5%; in [4], 4.72%; in test [5], 18.4%; in test [6], 3.8%. Moreover, the inhibition in test [7] is 10.2%; in test [8], 21.1%; in [9] it was 59.9%; in test [10], 14.4%; in test [11], 42.8%; in [12] it was 59.2%. In addition, the inhibition in test [13] amounted to 69.1%; in test [14] it was 17.6%; in test [15], 53.1%; in test [16], 33%; in test [17], 62.4%; in [18] it was 0.05%. The figures for the inhibition in [19] and in [20] were 0.92% and 2.56%, respectively.
Turning to `CCn1c(-c2nonc2N)nc2c(C#CC(C)(C)O)nc(O[C@@H](CN)c3ccccc3)cc21`, the inhibition came to 23.4% in test [1]; 4% in test [2]; 34.2% in test [3]; 5.31% in test [4]; 3.43% in test [5]; 64.9% in test [6]. Also, the inhibition in test [7] stood at 94.2%; in test [8], 79.2%; in [9], 88.1%; in [10], 24.6%; in test [11] it was 68.1%; in test [12], 24.4%. Further, the inhibition in test [13] worked out at 69.6%; in test [14], 6.66%; in [15], 38.4%; in [16] it was 13.7%; in test [17], 58.8%; in test [18] it was 13.2%. Moreover, the inhibition in test [19] is 29.4%; in test [20], -1.19%.

What is called inhibition is the relative decrease from the control value, in per cent.
